Measured values from PubChem BioAssay.
Entries with a potency or affinity are not part of this list. The source made the active and inactive calls. The limit is not given here; nearly all actives have IC50 up to about 0.91 µM.

Target: Calcium-dependent protein kinase 4 (Plasmodium falciparum (isolate 3D7)) (UniProt Q8IBS5)
Assay: PfCDPK4 kinase inhibitors, biochemical, TCAMS library (AID 1159588)
Settings: recombinant PfCDPK4, Kinase-Glo ATP depletion luminescence

Calcium-dependent protein kinase 4 (Plasmodium falciparum (isolate 3D7)), sequence (Q8IBS5 whole entry, looked up): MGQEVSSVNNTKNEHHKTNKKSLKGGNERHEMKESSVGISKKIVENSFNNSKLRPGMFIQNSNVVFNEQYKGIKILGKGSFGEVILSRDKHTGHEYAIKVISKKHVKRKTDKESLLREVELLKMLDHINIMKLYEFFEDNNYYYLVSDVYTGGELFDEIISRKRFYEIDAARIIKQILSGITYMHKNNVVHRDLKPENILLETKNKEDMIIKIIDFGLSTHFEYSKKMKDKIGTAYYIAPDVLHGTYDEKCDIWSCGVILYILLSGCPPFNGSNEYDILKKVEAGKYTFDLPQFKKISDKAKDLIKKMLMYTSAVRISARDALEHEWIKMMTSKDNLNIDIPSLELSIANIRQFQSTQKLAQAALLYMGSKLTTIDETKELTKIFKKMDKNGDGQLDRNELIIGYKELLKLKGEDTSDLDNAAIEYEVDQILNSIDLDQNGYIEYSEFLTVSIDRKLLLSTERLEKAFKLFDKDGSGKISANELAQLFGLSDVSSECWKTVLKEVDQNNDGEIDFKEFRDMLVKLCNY

| SMILES | outcome |
| --- | --- |
| C[C@@H]1CC[C@H](NC(=O)[C@H](CC2CCCC2)NC(=O)N2CCNCC2)C(=O)CN1S(=O)(=O)c1ccccn1 | inactive |
| O=C(Nc1cccc(C(F)(F)F)c1)c1cccc(S(=O)(=O)NCC2CCN(CC3CCCCC3)CC2)c1 | inactive |
| CCc1cn2c3c(cc(C(=O)N[C@@H](Cc4ccccc4)[C@H](O)CNC(C)C)cc13)N(C)S(=O)(=O)C2 | inactive |
| O=C(NCCc1cccc(F)c1)c1ccc(N2CCN(c3ccncc3)CC2)cn1 | inactive |
| CCc1cn2c3c(cc(C(=O)N[C@@H](Cc4ccccc4)[C@H](O)CNC4CC4)cc13)N(CC)S(=O)(=O)CC2 | inactive |
| CC(C)(CNCc1cccc(Oc2ccccc2)c1)c1nc(-c2ccc(Cl)c(O)c2)c(-c2ccnc(N)n2)[nH]1 | inactive |
| O=C(Nc1cccc(CN2CCCN(Cc3ccc(O)cc3)CC2)c1)c1cc2ccccc2s1 | inactive |
| Cc1nc(-c2cccc(Nc3nccc(NCC(O)c4ccccc4C(F)(F)F)n3)c2)cs1 (stereo not given) | inactive |
| O=C(CCc1ccccc1)N[C@H](Cc1c[nH]c2ccccc12)C(=O)N1CCC(NCc2ccc3c(c2)Cc2ccccc2-3)CC1 | inactive |
| Cc1nn(CC(C)C)c2sc(C(=O)N3CCN(S(=O)(=O)c4ccc(C#N)cc4)CC3)cc12 | inactive |
| Cc1cnc(C(=O)Nc2ccc3c(c2)CCCN(Cc2c[nH]c4cnccc24)C3)cn1 | inactive |
| COc1ccc(-n2ccnc2SCC(=O)Nc2cc(C(F)(F)F)ccc2Cl)c(OC)c1 | inactive |
| CCCC(=O)Nc1ccc(OCCN(Cc2ccccc2OC(F)(F)F)c2ccc(C(F)(F)F)c(C#N)c2)cc1 | inactive |
| CC(C)c1cccc(OCC2CCN(c3ncc(C(=O)Nc4ccccc4)cc3Cl)CC2)c1 | inactive |
| CN(C)C(=O)c1cc(CNCc2ccccc2)ccc1-c1cccc(CNCc2ccc(-c3ccccc3)cc2)c1 | inactive |
| O=C(Nc1ccc(C(=O)N(Cc2ccc3c(c2)OCO3)C2CCCC2)cc1)c1cccs1 | inactive |
| CN1CCN(c2cc(NC(=O)Nc3ccc(-c4ccncc4)c(Cl)c3)ccc2Br)CC1 | inactive |
| COc1ccc2nccc([C@@H](O)CN3CCC(NCc4cc5ccccn5n4)CC3)c2c1 | inactive |
| CCCCN1CCN(CC(O)CNC(=O)Nc2ccc(Cl)cc2)CC1 (stereo not given) | inactive |
| CCCC(CNCc1cccc(OCC)c1)CNc1cc(=O)c2ccccc2[nH]1 (stereo not given) | inactive |

| SMILES | outcome |
| --- | --- |
| NS(=O)(=O)c1cccc(-c2ccc3c(=O)[nH]cnc3c2)c1 | inactive |
| Cc1c(Oc2ccc(-n3ccnc3)cc2)ncnc1N1CCC2(CC1)CNCc1ccccc12 | inactive |
| CCOC(=O)N[C@@H]1CN[C@@H](C#Cc2cc3c(Nc4ccc(OCc5cccc(F)c5)c(Cl)c4)ncnc3s2)C1 | inactive |
| Cc1cccc2[nH]c(-c3ccc(-c4cccc(NC(=O)Nc5ccsc5)c4)s3)nc12 | inactive |
| CC(CNc1nc(NCC(c2ccccc2)c2ccccc2)c2[nH]cnc2n1)c1ccccc1 (stereo not given) | inactive |
| c1cc2c3c(cccc3c1)NC(CCCCCCCCC1=Nc3cccc4cccc(c34)N1)=N2 | inactive |
| Clc1ccc(-c2[nH]c3ccccc3c2CN2CCC(N3CCCCC3)CC2)cc1 | inactive |
| N#Cc1ccc2[nH]cc(CN3CCC4(CC3)CN(CCNCc3ccccc3)C(=O)CO4)c2c1 | inactive |
| COc1ccc2cc(C(c3nnnn3CC3CCCO3)N3CCc4ccccc43)c(=O)[nH]c2c1 (stereo not given) | inactive |
| CC1CN(c2ccc(NC(=O)c3cccs3)cc2)CCN1Cc1cccc(F)c1 (stereo not given) | inactive |
| NC1=NC(c2ccccc2)N(c2ccccc2)C(N)=N1 (stereo not given) | inactive |
| Cc1[nH]c2ccccc2c1C1CCN(CCCCNC(=O)c2ccc(-c3ccc(C#N)cc3)cc2)CC1 | inactive |
| Cc1nc2nc(N)nc(N)c2c(C)c1Cc1cccc(C(F)(F)F)c1 | inactive |
| O=C(Nc1ccc2nc(-c3ccccc3)[nH]c2c1)c1cc(-c2ccc3c(c2)OCCO3)n[nH]1 | inactive |
| CC1(C)CN(CCC2CCC(NC(=O)/C=C/c3ccccc3F)CC2)Cc2ccc(C#N)cc21 (stereo not given) | inactive |
| COc1cc(NC(=O)/C=C/c2cc3ccccc3n2C)ccc1OCCN(C(C)C)C(C)C | inactive |
| O=C(Nc1ccc2ccccc2n1)c1ccccc1-c1ccccc1 | inactive |
| COc1cc(NC(=O)c2sc(-c3ccc(Cl)cc3)cc2NC(=O)c2cccc(N(C)C)c2)ccc1OCCN1CCCC1 | inactive |
| COc1cc(NC(=O)/C=C/c2cc(F)cc(F)c2F)cc(OCCN2CCN(CCN3CCOCC3)CC2)c1 | inactive |
| CCOC(=O)c1ccc(NC(=O)N[C@@H](Cc2ccccc2)C(=O)NC2CCN(Cc3ccc(O)c(OC)c3)C2)cc1 (stereo not given in full) | inactive |
